# Measurements reported in PubChem BioAssay (NCI).
# Values joined by “and” are separate entries in the source; they are usually repeats but may differ in a detail not shown here. Identical values can stand only once. This is part of a sample that, as a whole, favours compounds with a hit. Of some 83,000 tested, about 20% had one in any assay.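 Single-dose data. Exposure time 48 hours. Values below 10 considered active.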 Active and inactive are the calls of the source.
# System: HL-60(TB) leukemia
# Experiment: NCI-60 one-dose screen, 48 h (100 = growth as untreated, 0 = no growth, -100 = all killed)
# Settings: 10 µM unless noted
row,SMILES,growth
1,CCc1nc2cc(/C=C/C(=O)NO)ccc2c(=O)n1CCc1ccc(F)cc1,-7.3% (active)
2,COc1ccc(C(CC(=O)c2ccc3c(c2)OCO3)C(=O)O)cc1OC (configuration not stated),101% (inactive) and 99.7% (inactive)
3,NS(=O)(=O)c1ccc(N2Cc3cc(Cl)ccc3OC3=C2C(=O)N(CC2CCCCC2)C3=O)cc1,-35.9% (active)
4,CCN(CC)c1nc(SCc2ccccc2Cl)ncc1C,89.7% (inactive)
5,O=S(=O)(Nc1ccc(NS(=O)(=O)c2ccccc2)c(Cl)c1)c1ccccc1,78.4% (inactive)
6,Cn1ncc2c(Nc3ccc(Br)cc3)nc(Nc3ccc(Br)cc3)nc21,69.2% (inactive)
7,COc1ccc(-c2ccc3c(c2)sc2nc(-c4ccc(F)cc4)cn23)cc1,92% (inactive)
